molecular target: SpBzz1-D2; test: SPOT peptide array binding signal intensity (averaged, normalized) (arbitrary units (background-subtracted, floor 0; scale differs between SH3 domains)); higher = stronger binding of the SH3 domain to the peptide
Method in brief: (§1)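 Four yeast species supplied the SH3 domains, which were expressed as GST fusions in E. coli BL21(DE3) and purified on glutathione Sepharose. Incubation with cellulose membranes carrying synthetic 15-mer peptides, cysteines exchanged for serines, ran overnight at 4°C at 10 μg/ml in TBS-based blocking buffer. Binding signal is reported as normalized, background-subtracted spot intensity averaged over replicates, in arbitrary units not shared between domains.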

Binder	SPOT peptide array binding signal intensity
SSSSTPPTLPPRRIE	≤ 0
ERPKRRAPPPVPKKP	40.2

molecular target: SpCyk3; test: as above
Method in brief: as §1

Binder	SPOT peptide array binding signal intensity
SSSSTPPTLPPRRIE	4
ERPKRRAPPPVPKKP	1

molecular target: SpHof1; test: as above
Method in brief: as §1

Binder	SPOT peptide array binding signal intensity
SSSSTPPTLPPRRIE	4.5
ERPKRRAPPPVPKKP	112

molecular target: SpHof1-2; test: as above
Method in brief: as §1

Binder	SPOT peptide array binding signal intensity
SSSSTPPTLPPRRIE	12.2
ERPKRRAPPPVPKKP	12

molecular target: SpHof1-3; test: as above
Method in brief: as §1

Binder	SPOT peptide array binding signal intensity
SSSSTPPTLPPRRIE	10
ERPKRRAPPPVPKKP	122

molecular target: SpHse1; test: as above
Method in brief: as §1

Binder	SPOT peptide array binding signal intensity
SSSSTPPTLPPRRIE	16
ERPKRRAPPPVPKKP	43.2

molecular target: SpLsb1; test: as above
Method in brief: as §1

Binder	SPOT peptide array binding signal intensity
SSSSTPPTLPPRRIE	3060
ERPKRRAPPPVPKKP	302

molecular target: SpLsb4; test: as above
Method in brief: as §1

Binder	SPOT peptide array binding signal intensity
SSSSTPPTLPPRRIE	6340
ERPKRRAPPPVPKKP	489

molecular target: SpMyo1; test: as above
Method in brief: as §1

Binder	SPOT peptide array binding signal intensity
SSSSTPPTLPPRRIE	594
ERPKRRAPPPVPKKP	1100

molecular target: SpNbp2; test: as above
Method in brief: as §1

Binder	SPOT peptide array binding signal intensity
SSSSTPPTLPPRRIE	≤ 0
ERPKRRAPPPVPKKP	10

molecular target: SpPex13; test: as above
Method in brief: as §1

Binder	SPOT peptide array binding signal intensity
SSSSTPPTLPPRRIE	4
ERPKRRAPPPVPKKP	15

molecular target: SpRvs167; test: as above
Method in brief: as §1

Binder	SPOT peptide array binding signal intensity
SSSSTPPTLPPRRIE	3420
ERPKRRAPPPVPKKP	175

molecular target: SpSla1-D1-D2; test: as above
Method in brief: as §1

Binder	SPOT peptide array binding signal intensity
SSSSTPPTLPPRRIE	≤ 0
ERPKRRAPPPVPKKP	215

molecular target: SpSla1-D3; test: as above
Method in brief: as §1

Binder	SPOT peptide array binding signal intensity
SSSSTPPTLPPRRIE	≤ 0
ERPKRRAPPPVPKKP	≤ 0

molecular target: AgAbp1; test: as above
Method in brief: as §1

Binder	SPOT peptide array binding signal intensity
ERPKRRAPPPVPKKP	1360

molecular target: AgBbc1; test: as above
Method in brief: as §1

Binder	SPOT peptide array binding signal intensity
ERPKRRAPPPVPKKP	936

molecular target: AgBem1-D1; test: as above
Method in brief: as §1

Binder	SPOT peptide array binding signal intensity
ERPKRRAPPPVPKKP	86.5

molecular target: AgBzz1-D1; test: as above
Method in brief: as §1

Binder	SPOT peptide array binding signal intensity
ERPKRRAPPPVPKKP	1350

molecular target: AgBzz1-D2; test: as above
Method in brief: as §1

Binder	SPOT peptide array binding signal intensity
ERPKRRAPPPVPKKP	1190

molecular target: AgCyk3; test: as above
Method in brief: as §1

Binder	SPOT peptide array binding signal intensity
ERPKRRAPPPVPKKP	2

molecular target: AgFus1; test: as above
Method in brief: as §1

Binder	SPOT peptide array binding signal intensity
ERPKRRAPPPVPKKP	3.5

molecular target: AgHof1; test: as above
Method in brief: as §1

Binder	SPOT peptide array binding signal intensity
ERPKRRAPPPVPKKP	124

molecular target: AgHse1; test: as above
Method in brief: as §1

Binder	SPOT peptide array binding signal intensity
ERPKRRAPPPVPKKP	22

molecular target: AgLsb1; test: as above
Method in brief: as §1

Binder	SPOT peptide array binding signal intensity
ERPKRRAPPPVPKKP	62.5

molecular target: AgLsb4; test: as above
Method in brief: as §1

Binder	SPOT peptide array binding signal intensity
ERPKRRAPPPVPKKP	25

molecular target: AgMyo5; test: as above
Method in brief: as §1

Binder	SPOT peptide array binding signal intensity
ERPKRRAPPPVPKKP	359

molecular target: AgNbp2; test: as above
Method in brief: as §1

Binder	SPOT peptide array binding signal intensity
ERPKRRAPPPVPKKP	292

molecular target: AgRvs167; test: as above
Method in brief: as §1

Binder	SPOT peptide array binding signal intensity
ERPKRRAPPPVPKKP	1.83

molecular target: AgSho1; test: as above
Method in brief: as §1

Binder	SPOT peptide array binding signal intensity
ERPKRRAPPPVPKKP	83

molecular target: AgSla1-D1-D2; test: as above
Method in brief: as §1

Binder	SPOT peptide array binding signal intensity
ERPKRRAPPPVPKKP	7

molecular target: AgSla1-D3; test: as above
Method in brief: as §1

Binder	SPOT peptide array binding signal intensity
ERPKRRAPPPVPKKP	140

molecular target: CaAbp1-D1; test: as above
Method in brief: as §1

Binder	SPOT peptide array binding signal intensity
ERPKRRAPPPVPKKP	1770

molecular target: CaAbp1-D2; test: as above
Method in brief: as §1

Binder	SPOT peptide array binding signal intensity
ERPKRRAPPPVPKKP	1480

molecular target: CaBbc1; test: as above
Method in brief: as §1

Binder	SPOT peptide array binding signal intensity
ERPKRRAPPPVPKKP	1090

molecular target: CaBem1-D1; test: as above
Method in brief: as §1

Binder	SPOT peptide array binding signal intensity
ERPKRRAPPPVPKKP	42.5

molecular target: CaBzz1-D1; test: as above
Method in brief: as §1

Binder	SPOT peptide array binding signal intensity
ERPKRRAPPPVPKKP	6780

molecular target: CaBzz1-D2; test: as above
Method in brief: as §1

Binder	SPOT peptide array binding signal intensity
ERPKRRAPPPVPKKP	3000

molecular target: CaCyk3; test: as above
Method in brief: as §1

Binder	SPOT peptide array binding signal intensity
ERPKRRAPPPVPKKP	29

molecular target: CaFus1; test: as above
Method in brief: as §1

Binder	SPOT peptide array binding signal intensity
ERPKRRAPPPVPKKP	30

molecular target: CaHof1; test: as above
Method in brief: as §1

Binder	SPOT peptide array binding signal intensity
ERPKRRAPPPVPKKP	0.5

molecular target: CaHse1; test: as above
Method in brief: as §1

Binder	SPOT peptide array binding signal intensity
ERPKRRAPPPVPKKP	24.8

molecular target: CaLsb1; test: as above
Method in brief: as §1

Binder	SPOT peptide array binding signal intensity
ERPKRRAPPPVPKKP	≤ 0

molecular target: CaLsb4; test: as above
Method in brief: as §1

Binder	SPOT peptide array binding signal intensity
ERPKRRAPPPVPKKP	243

molecular target: CaMyo5; test: as above
Method in brief: as §1

Binder	SPOT peptide array binding signal intensity
ERPKRRAPPPVPKKP	4.5

molecular target: CaNbp2; test: as above
Method in brief: as §1

Binder	SPOT peptide array binding signal intensity
ERPKRRAPPPVPKKP	814

molecular target: CaRvs167; test: as above
Method in brief: as §1

Binder	SPOT peptide array binding signal intensity
ERPKRRAPPPVPKKP	16.7

molecular target: CaRvs167-3; test: as above
Method in brief: as §1

Binder	SPOT peptide array binding signal intensity
ERPKRRAPPPVPKKP	0.75

molecular target: CaSho1; test: as above
Method in brief: as §1

Binder	SPOT peptide array binding signal intensity
ERPKRRAPPPVPKKP	6

molecular target: CaSla1-D1-D2; test: as above
Method in brief: as §1

Binder	SPOT peptide array binding signal intensity
ERPKRRAPPPVPKKP	2360

molecular target: CaSla1-D3; test: as above
Method in brief: as §1

Binder	SPOT peptide array binding signal intensity
ERPKRRAPPPVPKKP	698

molecular target: ScAbp1; test: as above
Method in brief: as §1

Binder	SPOT peptide array binding signal intensity
ERPKRRAPPPVPKKP	2010

molecular target: ScBbc1; test: as above
Method in brief: as §1

Binder	SPOT peptide array binding signal intensity
ERPKRRAPPPVPKKP	460

molecular target: ScBem1-D1; test: as above
Method in brief: as §1

Binder	SPOT peptide array binding signal intensity
ERPKRRAPPPVPKKP	4

molecular target: ScBzz1-D1; test: as above
Method in brief: as §1

Binder	SPOT peptide array binding signal intensity
ERPKRRAPPPVPKKP	2120

molecular target: ScBzz1-D2; test: as above
Method in brief: as §1

Binder	SPOT peptide array binding signal intensity
ERPKRRAPPPVPKKP	66

molecular target: ScCyk3; test: as above
Method in brief: as §1

Binder	SPOT peptide array binding signal intensity
ERPKRRAPPPVPKKP	2.5

molecular target: ScFus1; test: as above
Method in brief: as §1

Binder	SPOT peptide array binding signal intensity
ERPKRRAPPPVPKKP	6

molecular target: ScHof1; test: as above
Method in brief: as §1

Binder	SPOT peptide array binding signal intensity
ERPKRRAPPPVPKKP	≤ 0

molecular target: ScHse1; test: as above
Method in brief: as §1

Binder	SPOT peptide array binding signal intensity
ERPKRRAPPPVPKKP	≤ 0

molecular target: ScLsb1; test: as above
Method in brief: as §1

Binder	SPOT peptide array binding signal intensity
ERPKRRAPPPVPKKP	101

molecular target: ScLsb2; test: as above
Method in brief: as §1

Binder	SPOT peptide array binding signal intensity
ERPKRRAPPPVPKKP	70

molecular target: ScLsb3; test: as above
Method in brief: as §1

Binder	SPOT peptide array binding signal intensity
ERPKRRAPPPVPKKP	608

molecular target: ScLsb4; test: as above
Method in brief: as §1

Binder	SPOT peptide array binding signal intensity
ERPKRRAPPPVPKKP	10

molecular target: ScMyo3; test: as above
Method in brief: as §1

Binder	SPOT peptide array binding signal intensity
ERPKRRAPPPVPKKP	1180

molecular target: ScMyo5; test: as above
Method in brief: as §1

Binder	SPOT peptide array binding signal intensity
ERPKRRAPPPVPKKP	959

molecular target: ScNbp2; test: as above
Method in brief: as §1

Binder	SPOT peptide array binding signal intensity
ERPKRRAPPPVPKKP	577

molecular target: ScPex13; test: as above
Method in brief: as §1

Binder	SPOT peptide array binding signal intensity
ERPKRRAPPPVPKKP	257

molecular target: ScRvs167; test: as above
Method in brief: as §1

Binder	SPOT peptide array binding signal intensity
ERPKRRAPPPVPKKP	151

molecular target: ScSho1; test: as above
Method in brief: as §1

Binder	SPOT peptide array binding signal intensity
ERPKRRAPPPVPKKP	166

molecular target: ScSla1-D1-D2; test: as above
Method in brief: as §1

Binder	SPOT peptide array binding signal intensity
ERPKRRAPPPVPKKP	1960

molecular target: ScSla1-D3; test: as above
Method in brief: as §1

Binder	SPOT peptide array binding signal intensity
ERPKRRAPPPVPKKP	691

molecular target: SpAbp1-D1; test: as above
Method in brief: as §1

Binder	SPOT peptide array binding signal intensity
ERPKRRAPPPVPKKP	280

molecular target: SpBbc1; test: as above
Method in brief: as §1

Binder	SPOT peptide array binding signal intensity
ERPKRRAPPPVPKKP	76

molecular target: SpBzz1-D1; test: as above
Method in brief: as §1

Binder	SPOT peptide array binding signal intensity
ERPKRRAPPPVPKKP	1460

From the supplement of paper PMC4466140
